About 70 (0.2%) of roughly 33,000 compounds were called active. Not all results are given here. A number with no mark means an inactive call. No stated cut-off is given here; in the data, active means inhibition above about 30%; inactive means the rest.

Coagulation factor XII (Homo sapiens), sequence (P00748 20-372 limits assumed): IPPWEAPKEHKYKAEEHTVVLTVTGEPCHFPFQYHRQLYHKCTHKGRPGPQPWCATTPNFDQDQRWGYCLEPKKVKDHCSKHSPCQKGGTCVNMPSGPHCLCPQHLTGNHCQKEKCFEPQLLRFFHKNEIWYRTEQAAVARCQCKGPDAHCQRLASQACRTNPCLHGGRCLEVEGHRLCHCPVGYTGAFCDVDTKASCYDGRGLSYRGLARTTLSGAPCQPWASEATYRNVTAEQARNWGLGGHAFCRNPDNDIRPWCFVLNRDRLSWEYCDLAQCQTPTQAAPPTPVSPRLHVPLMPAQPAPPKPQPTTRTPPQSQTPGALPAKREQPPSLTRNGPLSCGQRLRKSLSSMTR
Coagulation factor XII (Homo sapiens), sequence (P00748 373-615 limits assumed): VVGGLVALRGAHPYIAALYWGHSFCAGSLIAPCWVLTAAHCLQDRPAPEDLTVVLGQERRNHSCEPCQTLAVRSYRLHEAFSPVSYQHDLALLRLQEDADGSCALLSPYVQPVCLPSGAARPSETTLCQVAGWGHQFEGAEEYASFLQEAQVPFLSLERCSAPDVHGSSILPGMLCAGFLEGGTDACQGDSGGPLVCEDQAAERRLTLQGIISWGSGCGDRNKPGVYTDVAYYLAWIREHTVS

This assay addresses Coagulation factor XII (Homo sapiens) (UniProt P00748). In words: human FXIIa protease inhibitors, primary screen, biochemical, single well (AID 701).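 Further: 0% = enzyme with vehicle only and 100% = no enzyme blank.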 The following applies: purified human FXIIa, AMC substrate fluorescence, 2 h; at 10 µM; active compounds read high.
On to `Cc1ccc(S(=O)(=O)/N=C(\CN2CCOCC2)N2CCOCC2)cc1`, for which the inhibition is -13.1%. For `O=C(NCCCn1ccnc1)Nc1ccc(Cl)cc1Cl`, the inhibition is -12%. The same measure for `Cc1cccc(NC(=O)CSc2nnc(-c3ccco3)o2)c1`: 7.32%. On to `CCOc1ccc(N(CC(=O)NC2CCCCCC2)S(=O)(=O)c2c(C)[nH]c(=O)[nH]c2=O)cc1`, for which the inhibition is -0.15%. Regarding `CCOc1ccc(NC(=O)c2ccccc2NS(C)(=O)=O)cc1`, the inhibition is 7.81%. For the compound `COC(=O)CSc1nnc(-c2cccnc2)o1`, the inhibition is 4.99%. Turning to `Cc1cccc(NC(=O)CSc2nc3c(c(=O)[nH]2)CCCC3)c1C`, the inhibition is 7.72%. For the compound `CCc1ccc(CNC(=O)C2CC(=O)N(CCc3ccc(C)cc3)C2)cc1` (stereo not drawn), the inhibition is -0.05%. Consider `O=C(O)CCC(=O)N(Cc1cccs1)Cc1cccs1`, for which the inhibition was -0.32%. As to `Cn1c(SCC(=O)NC2CCCCC2)nnc1-c1cc2ccccc2o1`, the inhibition is -0.46%.

As for `CC(=O)c1c(C)n(-c2ccc(N(C)C)cc2)c2ccc(OCC(N)=O)cc12`, the inhibition was 8.5%.

On to `OC(COc1cccc2ccccc12)CN1CCN(c2ccccn2)CC1` (stereo not drawn), for which the inhibition is 9.54%. As for `CCCn1c(C(Cc2ccccc2)NC(=O)COC)nc2ccccc21` (stereo not drawn), the inhibition is 7.07%. Consider `Cn1cc(S(=O)(=O)N2CCN(c3ccc(F)cc3)CC2)c(=O)n(C)c1=O`, for which the inhibition is 3.88%. In the case of `Cc1cc(NC(=O)CS(=O)(=O)c2cn(C)c3ccccc23)no1`, the inhibition is 3.14%. For `Cn1c(=O)[nH]c(=O)c2c1nc(N1CCN(CCO)CC1)n2CCSc1nc2ccccc2s1`, the inhibition was 0.63%. As to `CC(C)CNC(=O)CC(c1ccccc1)c1c(O)ccc2ccccc12` (stereo not drawn), the inhibition was 1.86%.

In the case of `C#CCN(N(C)c1ncc(C(F)(F)F)cc1Cl)S(=O)(=O)c1ccc2ccccc2c1`, the inhibition was 3.08%. The same measure for `COC(=O)c1ccccc1NC(=O)Cc1ccccc1OC`: 1.04%. The value for `Cc1ccc(S(=O)(=O)N2CCC(C(=O)NCC3CCCO3)CC2)cc1` (stereo not drawn) was 2.9%; that for `O=C(CCCn1c(SCC(=O)c2ccccc2)nc2ccccc2c1=O)NCC1CCCO1` (stereo not drawn) was 3.06%. `Cc1ccc(NC(=O)CSCC(=O)N2CCOCC2)cc1`: the inhibition was 2.79%. Regarding `Cc1ccc(C)c(N2C(=O)CS/C2=N\NC(=O)c2ccccc2Cl)c1`, the inhibition is 8.52%. Regarding `O=C(CSCc1c(F)cccc1Cl)NCC1CCCO1` (stereo not drawn), the inhibition is 7.29%. Consider `COc1ccc(C)cc1NC(=O)CCS(=O)(=O)c1cccc2nonc12`, for which the inhibition was -14.7%. On to `CCCc1noc2c1/C(=N\O)CCC2`, for which the inhibition was 8.44%. Take `Cc1ccc(/C=N/NC(=O)Cn2nc(C)c(Br)c2C)o1`: the inhibition is 5.02%. Consider `Cn1nnc(NC(=O)CSc2ncn[nH]2)n1`, for which the inhibition is 2.58%. The same measure for `Cc1ccc2cc(CCNC(=O)c3ccc4c(c3)OCO4)c(=O)[nH]c2c1`: 7.29%; for `CCOc1cc2[nH]c(=S)n(Cc3ccc(C(=O)NCCOC)cc3)c(=O)c2cc1OCC`: -2.63%; for `CCOC(=O)N1CCC(Nc2c(NCCCN3CCN(CC)CC3)c(=O)c2=O)CC1`: -0.96%. As to `COc1cc(OC)c(-n2c(C)cc(C=O)c2C)cc1Cl`, the inhibition was 3.21%. For `c1ccc(-n2nc3ccccc3n2)cc1`, the inhibition is 0.64%. The same measure for `CCOc1nc(NCCN2CCOCC2)nc(Nc2ccc(C)cc2)n1`: 2.85%; for `CCN(CC)CCn1c2ccc(Cl)cc2c2nc(C)sc21`: 5.85%; for `CCOC(=O)c1cnn(Cc2ccccc2Cl)c1N`: -0.31%. Turning to `Cc1nc2c(-c3ccc(F)cc3)c(C)nn2c(C)c1CCC(=O)NCc1ccco1`, the inhibition is 2.8%. `CCOC(=O)/C(C#N)=C\c1c(C)cc(C)c(COC(C)=O)c1C`: the inhibition is 14%. As to `Cc1cc(NC(=O)CCC(=O)N(CC(=O)NCC2CCCO2)c2ccccc2C)no1` (stereo not drawn), the inhibition is 4.76%. The same measure for `CCC(C)NC(=O)CSC1=Nc2ccccc2C2=NC(CCC(=O)NCc3ccco3)C(=O)N12` (stereo not drawn): 5.92%; for `Cc1cc(S(=O)(=O)NC2CCCCC2)ccc1OCC(=O)NCc1cccnc1`: -2.34%. On to `O=P(c1ccc2c(c1)OCCO2)(N1CCOCC1)N1CCOCC1`, for which the inhibition was -11.5%.

For `COc1ccc(C2=NOC3(CC(=O)N(c4ccc(C)cc4)C3=O)C2)cc1` (stereo not drawn), the inhibition was 12.1%. The value for `CCOc1ccc(NC(=O)Nc2cc(C)on2)cc1` was 6.76%. In the case of `O=C(NC1CCCCC1)C1CC(=O)N(CCc2ccccc2)C1` (stereo not drawn), the inhibition is 1.77%.

In the case of `O=C(NCc1ccccc1)[C@@H]1CSC2c3ccccc3C(=O)N21` (stereo partly drawn), the inhibition is 0.72%. For `Cc1ccc(-n2c(=O)cc(N3CCN(Cc4ccccc4)CC3)[nH]c2=O)cc1`, the inhibition was -11.3%. With `COCCn1c(SCc2nnc(-c3ccc(OC)c(OC)c3)o2)nc2sc3c(c2c1=O)CCC3`, the inhibition was 7.92%. The value for `Cc1csc(OCC(=O)Nc2ccc(C)c(C)c2)n1` was 7.64%; that for `Cc1cccc(N2CCN(S(=O)(=O)c3ccc4[nH]c(=O)c(=O)[nH]c4c3)CC2C)c1` (stereo not drawn) was 7.11%; that for `CCCCCCOc1ccc(OC(=O)c2cccnc2)cc1` was 4.38%. With `CCc1ccccc1NC(=O)CN(C)S(=O)(=O)c1ccc2c(c1)c(=O)n(C)c(=O)n2C`, the inhibition was -0.9%. Consider `CCn1c(CC(=O)Nc2ccc(C)cc2)nnc1SCC(=O)Nc1nc(C)cs1`, for which the inhibition was 3%. As for `CCCc1nnc(NC(=O)c2cccs2)s1`, the inhibition is 4.48%. On to `Cn1c(=O)c2c(SCC(=O)N3CCOCC3)nc(C3CC3)nc2n(C)c1=O`, for which the inhibition was 5.78%. Regarding `S=c1nccc(-c2cc(Cl)sc2Cl)[nH]1`, the inhibition was 3.01%. Take `Cc1ccccc1CSCCNC(=O)c1ccc(Cl)c(S(=O)(=O)N2CCOCC2)c1`: the inhibition is -1.19%. As to `CC(C)(C)c1ccc(OC2=CS(=O)(=O)c3ccccc32)cc1`, the inhibition is 6.47%. `CCOc1ccc(C(=O)NCCCN2CCCC2=O)cc1`: the inhibition was 6.23%. The value for `COC(=O)c1cc(NC(=O)C2C3C=CC(C3)C2C(=O)O)cc(C(=O)OC)c1` (stereo not drawn) was -2.18%. In the case of `N#CC1=C(N)N(c2ccccc2)C2=C(C(=O)CCC2)C1c1ccccc1` (stereo not drawn), the inhibition is 6.03%. The same measure for `O=C(O)CCN=C1CCc2ccccc2N1`: 6.9%; for `O=C(NCc1ccccc1Cl)c1csc2c1CCCCC2`: 5.87%.

Turning to `CC1(C)N=C(c2ccccn2)C(C)(C)N1O`, the inhibition was -0.08%. With `O=C(NCc1ccco1)C1(c2ccc(Cl)cc2)CCCC1`, the inhibition was 1.49%. As for `CNC(=O)c1nnc(Cc2ccc(Cl)cc2)o1`, the inhibition was 2.02%. The value for `O=C(c1ccc2c(c1)OCO2)N1CCOCC1` was 0.77%; that for `CCN1C(=O)/C(=C\N2CCOCC2)SC1=S` was 7.15%. For `CC1(C)COC(c2cccn2Cc2ccccc2Cl)=N1`, the inhibition was 6.11%. On to `O=C(CN1CCSCC1)N/N=C/c1ccc(F)cc1F`, for which the inhibition was 13.2%. The value for `COc1ccc(Cl)cc1C(=O)NCc1cn(C)nc1C` was 7.49%; that for `COc1ccc(CNc2ccc3c(c2)CCC3)cc1OC` was 4.51%; that for `O=C1/C(=C\Nc2ccccc2)CCN1c1ncccn1` was 11.1%. Take `N#Cc1cccc(NC(=O)CCC2CCCC2)c1`: the inhibition was 5.6%. Turning to `O=C(NC1CCCC1)C(c1ccccn1)N(C(=O)c1csnn1)C1CCCC1` (stereo not drawn), the inhibition is -12%. The same measure for `Cc1cc(C(F)F)n2nc(C(=O)Nc3ccc(S(=O)(=O)NC45CC6CC(CC(C6)C4)C5)cc3)nc2n1`: 3.77%; for `CCOc1ccc(C(O)Cn2c(=N)n(CCN3CCCCC3)c3ccccc32)cc1` (stereo not drawn): -17.3%; for `Cc1cc(C(F)(F)F)n2ncc(-c3ccccc3)c2n1`: 4.27%. For the compound `CCC1(CC)Cc2ccccc2-c2nc3ccccc3c(=O)n21`, the inhibition was -9.34%. The value for `Cc1ccc(NS(=O)(=O)c2c(C)[nH]c(=O)[nH]c2=O)cc1C` was 5.29%; that for `CC(C)NC(=O)CSc1nnc(COc2ccccc2Cl)o1` was 6.2%.

As to `CCOC(=O)N1CCC(N(CCOC)C(=O)Nc2ccc(C)c(C)c2)CC1`, the inhibition is 11%. As to `N#C/C(=C\c1ccccc1)c1n[nH]c(Cn2cncn2)n1`, the inhibition is 3.67%. As to `CCOC(=O)c1cnc(SCc2nc(N)nc(Nc3ccc(OC)cc3)n2)nc1N`, the inhibition was 2.04%. Turning to `O=C(N/N=C/C=C/c1ccccc1)C1CC1(c1ccccc1)c1ccccc1` (stereo not drawn), the inhibition is 7.46%.

As for `CCOc1ccc(NC(=O)N(CC(C)C)CC(C)C)cc1`, the inhibition is 3.85%.

With `CCC(C)NC(=O)C1CCCN(C(=O)NC2CCCCC2)C1` (stereo not drawn), the inhibition was 5.82%.

On to `O=C(CC12CC3CC(CC(C3)C1)C2)Nc1ccc2c(c1)COC2=O`, for which the inhibition is 3.57%. As to `COc1ccc(C)cc1N(C)C(=O)c1coc(=O)c2ccccc12`, the inhibition was 1.74%. The same measure for `C=CCNC(=O)C1CC=CCC1C(=O)O` (stereo not drawn): 5.98%; for `CC1CC(C)CN(CC(=O)N2c3ccccc3CCc3ccccc32)C1` (stereo not drawn): -2.18%; for `COC(CNC(=O)Cn1ncc2ccsc2c1=O)OC`: 8.94%.

`Cc1cccc(C)c1NC(=O)CSc1nnc(-c2ccccc2)n1Cc1ccc2c(c1)OCO2`: the inhibition was 7.65%. Consider `CC1(C)CC(CC(=O)O)C(=O)O1` (stereo not drawn), for which the inhibition was -10.1%.

For the compound `COc1ccccc1-c1nc(C#N)c(N2CCC(C(N)=O)CC2)o1`, the inhibition is -1.38%. `COc1ccc(Br)cc1CN1CCN(C(=O)c2cccc(OC)c2OC)CC1`: the inhibition is 6.66%. As to `O=C(CCN1c2ccccc2Sc2ccccc21)Nc1ccccc1`, the inhibition was 4.62%. Take `COc1ccc(NC(=O)C(CC(C)C)NS(=O)(=O)c2ccc3c(c2)CCN3C(C)=O)cc1OC` (stereo not drawn): the inhibition was 5.4%. As for `CCOC(=O)c1ccc2c(c1)nc(C)n2CC`, the inhibition is 2.03%. On to `CCCNC(=O)c1ccc(Cl)c(Cl)c1`, for which the inhibition was 3.09%. For the compound `CCCCc1nnc(NC(=O)CS(=O)(=O)Cc2ccccc2)s1`, the inhibition is 2.19%. Regarding `N#C/C(=C(\O)CCl)c1nnc2n1CCCCC2`, the inhibition is 1.09%.

In the case of `Cc1ccc(-n2nc3c(c2NC(=O)CCC2CCCCC2)CS(=O)C3)cc1` (stereo not drawn), the inhibition is 2.44%.

For orientation: inhibition means the change of the read-out against control, counted positive when it falls.

Source of the values: PubChem BioAssay AID701 (PCMD, 2007).
